HP1b binding inh = HTS for Inhibitors of HP1-beta Chromodomain Interactions with Methylated Histone Tails; Chromobox protein homolog 1 (Homo sapiens), P83916; AlphaScreen HP1-beta / biotin-H3K9me3 peptide binding; Potency, µM (doses to about 114 µM), inactives show at the highest dose activity change, negative = inhibition, hits mostly inhibitors; 390,000 tested, 0.56% active; further: nearly all actives have a fitted effect of over 70% in size
Target sequence (P83916 whole entry, looked up): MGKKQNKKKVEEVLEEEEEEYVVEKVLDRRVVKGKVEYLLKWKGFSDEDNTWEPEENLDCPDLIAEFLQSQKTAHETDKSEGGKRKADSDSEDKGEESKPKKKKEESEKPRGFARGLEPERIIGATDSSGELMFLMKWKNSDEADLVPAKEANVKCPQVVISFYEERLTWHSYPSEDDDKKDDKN
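Compound inhibition of the preformed complex between 50 nM HP1-beta and 50 nM biotinylated H3K9me3 peptide was read by AlphaScreen. Buffer was PBS pH 7.4 with 0.01% Tween-20. Incubations ran 30 min at room temperature, with 10 ug/mL donor/acceptor beads.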
BAZ2B block = qHTS Assay for Inhibitors of BAZ2B. Bromodomain adjacent to zinc finger domain protein 2B (Homo sapiens), Q9UIF8. Potency, µM (series often up to 114 µM), for the others: at the highest dose activity change, negative = inhibition, usual class: inhibitors. AlphaScreen BAZ2B-H3K14Ac peptide displacement. 360,000 tested, 4.4% active. AID 504333, 2011; further: on the % scale 0 is the no-effect control and ±100 the full control effect; nearly all actives have a fitted effect of over 60% in size
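In this displacement format the biotinylated H3(5-23) peptide acetylated at Lys14 serves as ligand at 50 nM, with BAZ2B at 50 nM in PBS pH 7.4 containing 0.01% Tween-20. Donor and acceptor beads are 10 ug/mL final.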
Sfp inh = qHTS Assay for Inhibitors of Bacillus subtilis Sfp phosphopantetheinyl transferase (PPTase) | Biochemical Sfp PPTase activity, qHTS | Potency, µM, without a hit: largest response in the series, negative = inhibition, usual class: inhibitors | 310,000 tested, 3.5% active;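 further: the enzyme is Sfp with the accession as filed and its product quenches rhodamine fluorescence; 0% = enzyme reaction without inhibitor and -100% = no enzyme wells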
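Sfp 15 nM + cpd, 15 min RT; start w/ rhodamine-CoA 5 uM, BHQ-2-YbbR 12.5 uM (final); 50 mM Hepes pH 7.6, 10 mM MgCl2, 0.01% NP-40, 0.01% BSA; read 525/598 nm at 0 and 30 min.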
L3MBTL1 block = qHTS Assay for the Inhibitors of L3MBTL1; AlphaScreen L3MBTL1–H3K9me1 peptide binding; Potency, µM (top dose mostly 57.1 µM), without a hit: top-dose activity, negative = inhibition, usual class: inhibitors; 230,000 tested, 0.66% active; further: on the % scale 0 is the no-effect control and ±100 the full control effect; nearly all actives have a fitted effect of over 60% in size
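First, the protein-peptide complex forms for 30 min at room temperature (L3MBTL1 50 nM, biotinylated H3K9me1 peptide 75 nM). Next, compounds are pin-transferred and incubated 30 min. Finally, AlphaScreen beads are added and read after 30 min.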
JMJD2A Tudor inh = qHTS Assay for Inhibitors of JMJD2A-Tudor Domain; Potency, µM (highest dose often 114 µM), inactives show at the top dose activity change, negative = inhibition, hits mostly inhibitors; 390,000 tested, 4.4% active; AlphaScreen JMJD2A-Tudor / H3K4me3 peptide binding; AID 504339, 2011; further: on the % scale 0 is the no-effect control and ±100 the full control effect; nearly all actives have a fitted effect of over 50% in size
G9a block = qHTS Assay for Inhibitors of Histone Lysine Methyltransferase G9a | Histone-lysine N-methyltransferase EHMT2 (Homo sapiens), Q96KQ7 | G9a H3K9 monomethylation, AlphaScreen, 2 h | Potency, µM (doses to about 102 µM), for the others: at the top dose activity, negative = inhibition, usual class: inhibitors | 350,000 tested, 8.8% active; further: on the % scale 0 is the no-effect control and ±100 the full control effect; nearly all actives have a fitted effect of over 75% in size
Target sequence (Q96KQ7 913-1193 limits assumed): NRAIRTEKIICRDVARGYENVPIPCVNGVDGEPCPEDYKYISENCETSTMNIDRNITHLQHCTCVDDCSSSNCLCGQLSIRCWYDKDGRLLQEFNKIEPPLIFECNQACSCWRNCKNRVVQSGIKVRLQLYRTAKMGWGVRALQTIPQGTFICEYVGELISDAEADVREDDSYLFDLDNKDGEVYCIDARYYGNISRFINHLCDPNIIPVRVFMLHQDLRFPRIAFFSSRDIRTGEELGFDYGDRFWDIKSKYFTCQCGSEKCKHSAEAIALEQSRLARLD
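Using a bead-based AlphaScreen, monomethylated H3K9 product from 2 h room-temperature reactions (G9a 20 nM, peptide 500 nM, SAM 20 uM) was detected with 0.5 ug/mL rabbit anti-H3K9me1 antibody.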
* = called active by the depositor; ? = inconclusive; . = no result shown; [ ] = dose if it differs, or a comment. Shown are actives, neighbours in structure and some others; about 12% of the full set was active somewhere. The call rests on the fitted dose curve; in most records, active means well fitted curve in the direction sought with a large enough effect; inconclusive means small, poorly fitted or top-dose-only effect, or another doubt; inactive means no such curve, though single readings can be large; an effect the other way counts as inactive or inconclusive. Potency means the concentration at half of the fitted maximal effect.

SMILES	HP1b binding inh	BAZ2B block	Sfp inh	L3MBTL1 block	JMJD2A Tudor inh	G9a block
COc1ccc(C(=O)NCC(=O)OCc2cc(=O)n3nc(C4CCCCC4)sc3n2)cc1	32%	-5%	.	.	-2%	2%[59 µM]
C=CCn1c(SCC(=O)Nc2cc(NC(C)=O)ccc2OC)nnc1-c1ccccn1	16%	79µM*	11%	-6%	?	-4%
CCOc1ccc(NC(=O)N2CCC(CN3CCCCCC3)CC2)cc1	22%	?	.	.	-30%	?
Cc1ccc2nc(-c3ccncc3)[nH]c2c1	41%	?	5%	0%	-6%	-7%
COc1cccc(N2CCN(C(=O)c3ccc(CS(=O)c4ccccc4C)o3)CC2)c1 (configuration not stated)	-12%[57 µM]	-23%	10%	.	?	21%
O.O.[Mn].[Mn].[Mn].[OH-].[OH-]	.	.	-11%	.	.	.
Cc1cc(C(=O)NN)c2cc(Br)ccc2n1	44%	?	15%	.	-8%	?
CC(Cc1cccs1)NC(=S)Nc1ccc(F)cc1 (configuration not stated)	35%	8%	0%	6%	-8%	14%[59 µM]
COc1cc(C(=O)NCc2ccc3c(c2)CCN3C(=O)c2ccc(Cl)cc2)cc(OC)c1OC	23%	-6%	.	.	-19%	-2%[59 µM]
CN1/C(=C\C(=O)c2cccs2)C(C)(C)c2ccccc21	51%	157%	-4%	115%	10%	247%[59 µM]
CCC1=C/C(=C/N(C)c2ccccc2)C(=O)S1	?	-8%	50µM*	.	?	25µM*
O=C1C(Cl)=C(NCc2ccco2)C(=O)c2ccccc21	50µM*	.	.	.	?	.
NS(=O)(=O)c1ccc(NC(=S)NC(=O)C2CCCCC2)cc1	24%	-35%	19%	-1%	-21%	?
COc1ccc(/C=C(\NC(=O)c2ccc(C)cc2)C(=O)NCCCn2ccnc2)cc1	23%	50µM*	24%	.	-18%	5%
CNC(=O)COC(=O)/C=C/c1c(C)nn(-c2ccccc2)c1C	13%	8%	13%	10%	6%	50µM*
Cc1ccc(CNC(=O)C(C)n2nc(C)n3c(cc4sccc43)c2=O)cc1 (configuration not stated)	49%	2%	.	.	1%	5%[59 µM]
CC(C)c1ccc(/C=C2\SC(=S)N(CCC(=O)NCCCn3ccnc3)C2=O)cc1	2%	?	-1%	.	?	.
Cc1cc(C)c(COc2ccc(/C=N/n3c(C)n[nH]c3=S)cc2)c(C)c1	?	?	50µM*	-15%	79µM*	?
COc1cc(/C=C/c2nc3cc(Cl)ccc3c(=O)n2-c2ccc(C)cc2C)cc(OC)c1OC	57%	-1%	.	.	2%	-5%[59 µM]
c1ccc(SSc2ccccn2)nc1	?	.	.	.	4µM*	.
Cc1ccccc1CNC(=O)Nc1cccs1	?	-28%	20µM*	-10%	-24%	7.1µM*
COc1cccc(NC(=O)CCc2c(C)nc3c4cccnc4nn3c2C)c1	49%	-3%	.	.	-18%	14%[59 µM]
CN1CCN(C(=O)c2ccc(CS(=O)Cc3ccc(Cl)cc3)o2)CC1 (configuration not stated)	24%	0%	12%	.	-8%	-8%
COc1cc(-c2n[nH]c(=S)n2-c2ccc(Br)cc2)cc(OC)c1OC	15%	-1%	-3%	2%	50µM*	.
CN1CCN(c2ncc3nc(-c4cccc(C#N)c4)c(=O)n(C[C@H]4CCCO4)c3n2)CC1	.	.	3%	.	.	-3%[0.501 µM]
SMILES	HP1b binding inh	BAZ2B block	Sfp inh	L3MBTL1 block	JMJD2A Tudor inh	G9a block
CCCCn1cc(S(=O)(=O)c2ccc(Cl)cc2)c(=O)c2cc(F)c(N3CCCC(C)C3)cc21 (configuration not stated)	55%	6%	.	.	-7%	-2%[59 µM]
CCN(CC)C(=O)Cc1c(OC)ccc2cc(Br)ccc12	50%	-34%	-12%	2%	10%	-39%
COc1cccc(CN(Cc2cccnc2)S(=O)(=O)c2ccc(-n3cnnn3)c(C)c2)c1OC	20%	?	-10%	-3%	?	25µM*
Cc1cc2cc(CNC(=O)c3ccc(S(=O)(=O)N4CCCC4)cc3)ccc2n1C	32%	5%	-6%	-8%	-12%	?
O=C(CSc1oc(-c2ccccc2)nc1S(=O)(=O)c1ccc(Cl)cc1)c1ccccc1	3%	-6%	.	.	?	11µM*
COC(=O)c1ccccc1NC(=O)Cn1c(CCC(=O)O)ccc1-c1ccc(C)cc1	0%	?	.	.	?	?
CCCn1c(C(C)NC(=O)c2ccccc2)n[nH]c1=S (configuration not stated)	8%	4%	-6%	51%	8.9µM*	.
CCN(CC)c1ccc(-n2cc3c(=O)n(C)c(=O)n(C)c3c2)cc1	32µM*	32µM*	-12%	?	56µM*	-39%[12.7 µM]
CCOc1cc(/C=N/Nc2cccc(C(=O)O)c2)ccc1OCC(=O)N1CCCCC1	-11%	?	5%	-8%	-20%	32µM*
COc1cc(/C=N/NC(=O)c2cc(C3CC3)[nH]n2)ccc1O	52%	-5%	0%	.	-3%	0%
Cc1c(Cl)cccc1NS(=O)(=O)c1ccc2[nH]cc(C(=O)NC3CCCC3)c(=O)c2c1	11%	.	.	.	?	?
CSc1ncc2c(n1)-c1ccccc1N(Cc1ccccc1)S2(=O)=O	90%	32%	.	.	59%	38%[59 µM]
CN(C)c1ccc(CNc2nc3ccccc3s2)cc1	.	-7%	11%	-1%	.	-8%
Cc1cc(=O)[nH]c(NN=C2C3CC4CC(C3)CC2C4)n1	43%	8%	45µM*	6%	?	2.5µM*
C=CCOc1c(/C=N\NC(N)=O)cccc1OC	45%	-12%	5%	9%	-5%	.
COc1ccc(Cl)cc1NC(=O)CN(C)Cc1cccs1	86%	41%	-10%	.	87%	59%
COc1cccc(-c2sc3cc(OC)c(OC)cc3c2-c2ccc(OCCN3CCCCC3)cc2)c1	?	.	.	-26%	32µM*	.
